From PubChem BioAssay
Shown are actives, neighbours in structure and some others; about 19% of the full set was active somewhere.
LASV entry inh: Lassa virus entry inhibition; Lassa virus pseudotype entry inhibition, cell reporter; Potency, µM (titrated, usually from 37.9 µM), for the others: at the highest dose activity change, negative = inhibition, most hits filed as inhibitors; 300,000 compounds, 1.2% hits; AID 540256; calls by dose curve; tested in HEK293 cells; further: potency means the concentration at half of the fitted maximal effect; on the % scale 0 is the no-effect control and ±100 the full control effect; nearly all actives have a fitted effect of over 50% in size
Pf growth 96h: inhibits malaria parasite growth, 96 h; P. falciparum luciferase reporter growth, 96 h; Potency, µM (doses to about 28.7 µM), inactives show at the highest dose activity change, negative = inhibition, most hits filed as inhibitors; 320,000 compounds, 6.9% hits; further: potency means the concentration at half of the fitted maximal effect; on the % scale 0 is the no-effect control and ±100 the full control effect
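Luminescence readout: decreased luciferase signal marks inhibited growth of reporter-expressing P. falciparum in infected red cells (2% hematocrit, 0.05% parasitemia final), exposed to compound two generations (96 h, 37 C, 5% CO2).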
CHX counter: counter-screen hit for Shiga toxin inhibitors, cycloheximide; cell reporter, cycloheximide protein synthesis inhibition counterscreen; max response, %; 300,000 compounds, 12% hits; AID 2314; in the data active means max response mostly above about 13%, no sharp cut-off; inactive means mostly below about 14%; further: read at 38.3 µM for the half of the compounds with a filed dose; 0% is about no effect
Shiga inhibitor: Shiga toxin inhibition; 290,000 compounds, 9.2% hits; inhibition, % at 38.7 µM; Vero cells, Shiga toxin protein synthesis inhibition reporter; in the data active means inhibition mostly above about 28%, no sharp cut-off; inactive means mostly below about 43%; further: 0% is about no effect
Pf growth 48h: P. falciparum growth inhibition at 48 hours (one generation). P. falciparum luciferase growth in erythrocytes, 48 h. Potency, µM (top dose mostly 28.7 µM), for the others: top-dose activity change, negative = inhibition, hits mostly inhibitors. 310,000 compounds, 5.9% hits. AID 504832; further: potency means the concentration at half of the fitted maximal effect; on the % scale 0 is the no-effect control and ±100 the full control effect
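Luciferase-expressing P. falciparum in infected erythrocytes (2% hematocrit, 0.1% parasitemia final) in RPMI 1640/0.5% Albumax were exposed to compound for 48 hours at 37 C, 5% CO2; growth read as luminescence.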
MARV entry inh: inhibitors of Marburg virus binding or cell entry; Marburg virus pseudotyped entry inhibition, cell reporter; Potency, µM (top dose mostly 37.8 µM), for inactives: at the top dose activity change, negative = inhibition, hits mostly inhibitors; 300,000 compounds, 1.8% hits; calls by dose curve; tested in HEK293 cells; further: potency means the concentration at half of the fitted maximal effect; on the % scale 0 is the no-effect control and ±100 the full control effect
Active calls of the source: *; i = inactive; ? = inconclusive; / = not tested or not shown; + = active, no number; [ ] = dose if it differs, or a comment. Unless noted, the call rests on the fitted dose curve; in most records, active means well fitted inhibition curve with a large enough effect; inconclusive means small, poorly fitted or top-dose-only effect, or another doubt; inactive means no such curve, though single readings can be large or run the other way.

SMILES	LASV entry inh	Pf growth 96h	CHX counter	Shiga inhibitor	Pf growth 48h	MARV entry inh
S=c1nc(COc2ccccc2)[nH]c2ccccc12	/	?	58*	116*	?	/
O=C(c1ccccc1F)N1CCN(S(=O)(=O)c2ccc(S(=O)(=O)N3CCCCC3)cc2)CC1	-12%	31%	-4	-8	14%	-21%
COc1ccc(NC(=O)c2cc(-c3cccs3)on2)c(OC)c1	17%[46.1 µM]	82%	-7	7	-3%	-6%[46.1 µM]
CC1(C)C(=O)NCCN1C(=O)CCC(=O)O	?	?	-1	10	-29%	9%
CC(=O)Nc1ccc(N(C(=O)c2ccco2)C(C(=O)NC2CCCC2)c2cccs2)cc1 (stereo unspecified)	-31%	?	-1	14	?	7%
Cc1ccc(SCCNC(=O)CN(c2ccc3c(c2)OCO3)S(C)(=O)=O)cc1	?	/	-3	-3	?	-5%
CCO[C@H]1OC(C(=O)N2CCN(C)CC2)=C[C@@H](c2ccc3c(c2)OCO3)[C@@H]1CCCO	/	?	1	-3	8%	/
Cc1cnc(NC(=O)CN(C)S(=O)(=O)c2ccc(Cl)cc2)s1	5%	?	7	21	25%	?
Cc1ccc(S(=O)(=O)/N=C/c2c(O)ccc3ccccc23)cc1	/	2%	2	-6	17%	/
CCC(=O)n1nc(-c2ccccc2)nc1NCc1ccccc1	?	100%	23*	71*	21%	?
O=C(NCc1ccccc1)C1=C[C@H](c2ccc3c(c2)OCO3)C[C@H](OCCCCO)O1	/	-25%	7	21	-17%	/
O=C(NCCCn1ccnc1)c1csc2ccccc12	26%	10µM*	-2	-2	-14%	-2%
C[C@H](NS(=O)(=O)c1ccc(Cl)c(Cl)c1)C(=O)OCc1cc(=O)n2cc(Br)ccc2n1	5%	34%	-2	-3	14%	?
CCOC(=O)c1cnc2c(ccc3ccccc32)c1NCCCN(C)C	?	?	33*	131*	4.1µM*	?
CC(=O)N1N=C(c2ccc(C)cc2)OC1c1cccnc1 (stereo unspecified)	-13%	-10%	18	61*	39%	5%
Cc1ccc(C(=O)CN(C(=O)c2ccc(Cl)c(Cl)c2)N2C(=O)C3CCCCC3C2=O)cc1C (stereo unspecified)	5%	-2%	-4	-15	/	?
Cc1nn(-c2ccccc2)c(OC(=O)c2cccc(Br)c2)c1S(=O)(=O)c1ccccc1	6%[46.1 µM]	/	/	/	/	4%[46.1 µM]
CCn1c(SCC(=O)N2CCCc3ccccc32)nnc1-c1cccs1	-28%[14.3 µM]	17%	-2	-5	?	9%
Cc1cccc(C(=O)Nc2cc3nn(-c4ccc(C(C)C)cc4)nc3cc2C)c1	19%[46.1 µM]	/	/	/	/	3%[46.1 µM]
O=C(COc1ccc(Cl)cc1)Nc1cc(S(=O)(=O)N2CCCCC2)ccc1N1CCCCC1	2%	2.3µM*	0	1	12µM*	10%
COc1ccc(CN2CCC(C(=O)N3CCN(c4ccccc4F)CC3)CC2)cc1OC	2%	19%	-3	-6	-1%	-12%
COc1ccccc1Cn1c(=S)[nH]c2cc(C(=O)NCCN3CCOCC3)ccc2c1=O	16%	-93%	4	-2	10µM*	6%
CN1CCN(c2ccc(S(=O)(=O)N3CCCCC3)cc2NC(=O)c2ccc3ccccc3c2)CC1	6%	9.3µM*	-2	14	9.3µM*	?
COc1cccc(C(c2c(NC(=O)c3ccco3)sc(C)c2C)N2CCOCC2)c1 (stereo unspecified)	/	3.3µM*	/	/	4.7µM*	/
COc1cc(C(=O)Oc2cc(N)n(S(=O)(=O)c3ccccc3)n2)cc(OC)c1OC	-12%	-25%	6	-21	24%	4%[46.1 µM]
SMILES	LASV entry inh	Pf growth 96h	CHX counter	Shiga inhibitor	Pf growth 48h	MARV entry inh
O=[N+]([O-])c1ccc2nc(NS(=O)(=O)c3ccccc3[N+](=O)[O-])sc2c1	11%[46.1 µM]	?	8	3	38%	?
CN(C)CCN(C(=O)c1ccc(S(=O)(=O)N(C)c2ccccc2)cc1)c1nc2cc3c(cc2s1)OCO3	?	37%	18*	28	30%	1%[46.1 µM]
CC(C)(C)C(=O)N1CCN(c2ccc(NC(=O)c3ccc4c(c3)OCCO4)cc2)CC1	?	-22%	-5	3	?	?
CCn1ccc(C(=O)Oc2ccc(Cl)cc2)n1	?	8%	22*	56*	21%	-4%[46.1 µM]
CCOc1ccc(C2CC(c3cccc(OC)c3OC)n3nnnc3N2)cc1Cl (stereo unspecified)	-11%	5%	-3	-12	12µM*	9%
COc1ccccc1N1CC(C(=O)OCc2nc(N)nc(Nc3ccccc3)n2)CC1=O (stereo unspecified)	/	3%	/	/	-8%	/
CCOC(=O)C1(CCSC)NC(c2ccco2)C2C(=O)N(CC)C(=O)C21 (stereo unspecified)	7%	/	3	-3	4%	3%
O=C(Cn1cnc2c(nnn2Cc2ccc(F)cc2)c1=O)Nc1cccc(F)c1	/	31%[1.15 µM]	-3	-2	-16%	/
Cc1cc(C)cc(N(CCC#N)C(=O)COC(=O)c2ccccc2SCC(=O)N2CCCC2)c1	-5%	12µM*	1	9	?	?
COc1cccc(NC(=O)Nc2ccc3nc(C)c(C)nc3c2)c1	-9%[46.1 µM]	0%	10	10	7%	1%[46.1 µM]
COc1cc(/C=N\NC(=O)c2ccc(-c3ccccc3)cc2)cc(OC)c1O	-10%[46.1 µM]	11%	15*	15	9.3µM*	-7%[46.1 µM]
O=C(N/C(=C\c1ccc(Br)cc1)C(=O)N1CCOCC1)c1ccc([N+](=O)[O-])cc1	3%	14%	2	2	-20%	-4%[46.1 µM]
CCOc1cc(O)c(-c2[nH]ncc2-c2nc(C)cs2)cc1CC	/	?	-2	14	15µM*	/
Nc1cc(-c2cccc(F)c2)nn1S(=O)(=O)c1cccc2nsnc12	/	1.7µM*	-1	-5	-17%	/
Cc1nc(-c2cccnc2)sc1C(=O)Nc1ccc(F)cc1F	-3%	47%	2	-11	4%	2%
CNC(=S)Nc1ccc(OCc2ccccc2)cc1	/	?	44*	48*	41%	/
COc1cc(/C=N/N=C/c2cc(OC)c(O)c(OC)c2)cc(OC)c1O	-1%	4.1µM*	10	-2	10µM*	6%
O=C(Nc1ccccc1Cl)Nc1ccccc1Cl	-1%	68%	21*	32	22%	12%[46.1 µM]
CC(C)c1ccc2occ(CC(=O)Nc3cccc(C(F)(F)F)c3)c2c1	2%[46.1 µM]	/	/	/	/	?
O=C(Nc1ccc(NC(=O)c2sc3ccccc3c2Cl)cc1)c1ccco1	1%	25%	-6	-11	-18%	?
COC(=O)N/N=C/c1cc(Br)ccc1O	-27%[46.1 µM]	?	-4	4	0%	?
CCc1cc(C(=O)NC(C)C2CCCO2)cs1 (stereo unspecified)	?	-19%	40*	62*	54%	?
O=C(NC(Nc1nc2ccc([N+](=O)[O-])cc2s1)(C(F)(F)F)C(F)(F)F)c1cccnc1	?	?	7	-7	7.4µM*	?
O=c1[nH]c2nc(Br)[nH]c(=O)c2[nH]1	-3%[46.1 µM]	/	/	/	/	-17%[46.1 µM]
COc1ccc(C(CNC(=O)Cc2cccs2)N(C)C)cc1 (stereo unspecified)	9%[46.1 µM]	33%	11*	19	16%	?
Cc1[nH][nH]c(=O)c1C(c1c(C)[nH][nH]c1=O)c1cn(Cc2ccc(Cl)c(Cl)c2)c2ccccc12	?	5%	-2	-10	?	8.2µM*
COc1ccc(N(CC(=O)N/N=C/c2ccco2)S(=O)(=O)c2ccccc2)cc1	5%	1%	-3	-7	-2%	12%
CC1CCCN(C(=O)COC(=O)/C=C/c2ccc(C(F)(F)F)cc2)C1 (stereo unspecified)	/	7%	/	/	-14%	/
